Screens from PubChem.
A selection: hits, their analogues and other compounds. The true share with any hit is near 2.5%.
Apoferritin bind: qHTS Assay for Identification of Novel General Anesthetics. Ferritin light chain (Equus caballus), P02791. apoferritin/1-aminoanthracene competitive binding, fluorescence. Potency, µM (titrated, usually from 77.5 µM), usual class: inhibitors. 350,000 tested, 0.074% active. AID 485281, 2010; active means well fitted inhibition curve with a large enough effect; inconclusive means small, poorly fitted or top-dose-only effect; inactive means no such curve, though single readings can be large or run the other way; further: nearly all actives have a fitted effect of over 20% in size
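Concentration-response curves derived by four-parameter Hill fitting of normalized fluorescence, where compounds displaced 1-AMA from 10 uM horse apoferritin following a brief 10 min room-temperature incubation; propofol titration acted as positive control.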
D2 PAM-1: Beta-Arrestin HTS for Positive Allosteric Modulators of the Human D2 Dopamine Receptor: Potentiators | D(2) dopamine receptor (Homo sapiens), P14416 | DiscoveRx D2 beta-arrestin cells, luminescence, 90 min; 100% = 57 uM dopamine signal | potentiation, % (no concentration beside the values) | 360,000 tested, 0.23% active | AID 624464, 2012; in the data active means potentiation above about 50%; inconclusive means mostly about 30% to 49%
Target sequence (P14416 whole entry, looked up): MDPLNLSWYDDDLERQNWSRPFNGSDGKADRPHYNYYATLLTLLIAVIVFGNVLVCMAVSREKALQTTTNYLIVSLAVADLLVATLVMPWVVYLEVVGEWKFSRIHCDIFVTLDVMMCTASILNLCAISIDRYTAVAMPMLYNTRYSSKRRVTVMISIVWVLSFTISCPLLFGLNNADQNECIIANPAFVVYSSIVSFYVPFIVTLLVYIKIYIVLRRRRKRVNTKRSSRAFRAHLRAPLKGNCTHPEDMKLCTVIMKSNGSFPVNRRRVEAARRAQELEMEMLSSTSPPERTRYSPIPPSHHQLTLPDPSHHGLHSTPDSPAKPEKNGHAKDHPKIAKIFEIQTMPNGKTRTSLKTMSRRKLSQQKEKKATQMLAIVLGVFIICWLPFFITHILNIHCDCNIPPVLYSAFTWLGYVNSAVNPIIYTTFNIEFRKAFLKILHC
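PathHunter beta-arrestin assay in DiscoveRx D2 cells. Compounds were added with an EC20 of dopamine (50 nM final) for 90 min at 37 deg C. Luminescence was read 1 h after detection reagent, with 57 uM dopamine as the EC100 control.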
D2 ag-1: Beta-Arrestin HTS for Positive Allosteric Modulators of the Human D2 Dopamine Receptor: Agonists; activation, % (no concentration beside the values); D(2) dopamine receptor (Homo sapiens), P14416; 360,000 tested, 0.084% active; DiscoveRx PathHunter D2 beta-arrestin, luminescence, 90 min; 100% = 57 uM dopamine signal; AID 624465, 2012; in the data active means activation above about 40%; inconclusive means between about 15% and that limit
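Agonist mode: compounds alone added to overnight-plated D2 PathHunter cells for 90 min at 37 C, with 57 uM final dopamine (EC100) defining full response. Beta-arrestin recruitment detected by chemiluminescent reagent, read after 1 h at ambient temperature.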
D2 ag-2: HTS Assay for Allosteric Agonists of the Human D2 Dopamine Receptor: Primary Screen for Agonists; D(2) dopamine receptor (Homo sapiens), P14416; HEK293 T-REx D2 cells, calcium flux agonist mode; activation, % at 2 µM; 340,000 tested, 0.53% active; AID 485358, 2010;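 active means activation over 3 SD above normal in the single-dose calcium agonist read, cut at about 30% in these data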
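Agonism scored from kinetic calcium signal (1 read/sec, 180 s) following compound pin transfer, after a 10 s baseline. Cells: HEK293 Trex line expressing inducible D2 receptor coupled to calcium, dye-loaded after overnight culture at 30 C.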
D2 PAM-2: HTS Assay for Positive Allosteric Modulators of the Human D2 Dopamine Receptor: Primary Screen for Potentiators; 340,000 tested, 0.34% active; AID 485347, 2010; potentiation, % at 10 µM; D(2) dopamine receptor (Homo sapiens), P14416; HEK293 T-REx D2, calcium flux, EC20 dopamine potentiation;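 active means potentiation over 3 SD above the plate norm, cut at about 30% in these data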
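Primary screen. Calcium kinetics in induced HEK293 T-REx D2 cells: compound pre-addition 180 s, EC20 dopamine, 180 s more.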
D2 antag: HTS Assay for Allosteric Antagonists of the Human D2 Dopamine Receptor: Primary Screen for Antagonists; inhibition, % at 10 µM; D(2) dopamine receptor (Homo sapiens), P14416; HEK293 TREx D2 cells, calcium flux, dopamine EC80; 340,000 tested, 2% active; in the data active means inhibition above about 30%; inactive means below that, where a call was filed
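Compounds are added to dye-loaded, induced HEK293 T-REx cells coupled to calcium release via D2; after a 3 min kinetic read an EC80 dopamine stimulus is given and fluorescence is recorded for 3 more min.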
Hits are given with their value; – = inactive; ? = inconclusive; · = not tested or not shown; ! = not active in a repeat; [ ] = another dose, or the depositor's remark.

SMILES	Apoferritin bind	D2 PAM-1	D2 ag-1	D2 ag-2	D2 PAM-2	D2 antag
O=C(CSc1nnc(-c2ccccn2)n1Cc1ccccc1)Nc1ccc2c(c1)OCO2	–	–	–	–	32	–
O=S(=O)(c1ccccc1)N1CCN(S(=O)(=O)N2CCCCC2)CC1	–	–	–	–	–	38
O=C1NC(=O)C(Nc2cccc3ccccc23)S1 (stereo unspecified)	–	63	–	–	–	–
C[N+]1(CC(=O)OCCCc2ccccc2)CCOCC1	–	–	–	–	–	–
C=CCC1(c2ccccc2)Oc2ccc(C)cc2-c2nc3cc(Cl)c(Cl)cc3nc21 (stereo unspecified)	–[15.3 µM]	·	·	·	·	·
O=C(O)[C@H]1CCCC[C@H]1C(=O)NCCc1ccccc1	–	–	–	–	–	45
N#CC1(NC(=O)COC(=O)c2nc(Cl)c(Cl)c(N)c2Cl)CCCCC1	·	–	–	31	–	–
CN(C)CCOC(c1ccc(Cl)cc1)c1ccccn1 (stereo unspecified)	–	–	98!	–	–	–
CC(NC(=O)/C(C#N)=C/c1ccc(N2CCOCC2)cc1)c1ccccc1 (stereo unspecified)	–	–	–	–	32.2	–
CCc1cccc(NC(=O)C2CCN(S(=O)(=O)c3ccc4c(c3)NC(=O)CO4)CC2)c1	–	–	–	–	–	30
O=C(Nc1ccccc1)C1=C(c2ccccc2)S(=O)(=O)CCS1(=O)=O	–	–	–	–	58	–
Clc1ccc(-c2c[n+](Cc3ccc(Cl)cc3Cl)c3n2CCCCC3)cc1	–	–	–	–	–	–
CCCCNC(=S)Nc1ccc(Cl)cc1	–	–	–	–	–	–
OC(CCN1CCCCC1)(c1ccccc1)C1CCCCC1 (stereo unspecified)	–	–	–	–	–	46
Clc1ccc2nc(C3CCN(Cc4ccccc4)CC3)[nH]c2c1	–	–	–	–	–	53
CCN(CC)C(=O)C1CCN(C(=O)c2cnn(-c3ccccc3)c2-n2cccc2)CC1	–	·	·	–	–	·
Cc1cccc(C)c1NC(=O)COC(=O)c1cccc2c1C(=O)c1ccccc1C2=O	–	?	–	–	–	–
Cc1ccc(C)c(NC(=O)CCN2CCc3ccccc3C2)c1	–	–	–	–	–	31
CCOc1ccc(C(c2c(C)[nH]n(-c3ccccc3)c2=O)c2c(C)[nH]n(-c3ccccc3)c2=O)cc1OC	?	·	·	–	–	·
N#C/C(=C/c1cn(-c2ccccc2)nc1-c1cccc(OCc2ccc(F)cc2)c1)C(=O)NCCCn1ccnc1	?	–	–	–	–	–
COc1ccc(C(=O)c2cn(Cc3ccccc3)c3ccccc3c2=O)cc1OC	?	·	·	–	–	·
Nc1cccc(N2C(=O)c3cccc4c(N)ccc(c34)C2=O)c1	–	–	–	49.1	–	–
O=C(COc1ccccc1)OCC(=O)c1ccc(S(=O)(=O)N2CCCCC2)cc1	·	–	–	–	–	31
CC1OC(O[C@H]2CC[C@]3(C)C4C=C[C@]56OC[C@@]7(CC[C@@H](C)[C@H](C)C75)[C@H](O)C[C@@]6(C)[C@]4(C)CC[C@H]3C2(C)C)C(OC2OC(CO)C(O)C(O)C2OC2OCC(O)C(O)C2O)C(O)C1O (stereo partly specified)	–	·	·	43.0	–	35.1
Cc1ccc(Nc2nnc(SC(C)C(=O)NCC3CCCO3)s2)cc1C (stereo unspecified)	·	–	–	–	–	–
Cc1csc2ncnc(N3CCN(C(=O)Nc4ccc(OC(F)(F)F)cc4)CC3)c12	–	–	–	·	–	·
CC1CCC/C(=C\Nc2ccc(O)cc2)C1=O (stereo unspecified)	?	54	–	–	–	–
O=C(NC(=S)Nc1ccc(S(=O)(=O)N2CCCC2)cc1)C1CC1	–	–	–	–	–	–
Cc1c(N=c2scc(-c3ccccc3)n2CCO)c(=O)n(-c2ccccc2)n1C	–	–	–	–	–	–
